Measured values from PubChem BioAssay AID493168 (National Center for Advancing Translational Sciences (NCATS), 2011).
Results filed as inconclusive are left out. Activity calls are given as the source filed them. Calls come from the whole dose curve; as a rule, active = well fitted inhibition curve with a large enough effect; inconclusive = small, poorly fitted or top-dose-only effect, or effect the other way; inactive = flat fitted curve, though single readings scatter.

What follows are molecules tested against Ubiquitin carboxyl-terminal hydrolase 2 (Homo sapiens) (UniProt O75604) (assay: Confirmation Assay for Inhibitors of Ubiquitin-specific Protease USP2a Using CHOP2 as the Reporter). Details: USP2 core, Ub-CHOP2 coupled reporter fluorescence; series mostly up to 38.3 µM.
Text: NIH Molecular Libraries Probe Centers Network [MLPCN] NIH Chemical Genomics Center [NCGC] MLSCN Grant: XO1-MH079852-01 PI Name: Nicholson, Ben. Progenra Inc, Malvern, PA NCGC Assay Overview: Homeostasis of cellular proteins is maintained through a combination of synthesis and degradation. The pathway that accounts for the majority of protein degradation is the ubiquitin-proteasomal pathway. Ubiquitin (Ub) is highly conserved in all cells and the generation of a multi-Ub chain typically targets proteins for degradation by the proteasome. However, ubiquitination is highly reversible and dynamic. Deubiquitination, the reverse process, is catalyzed through the action of enzymes referred to as isopeptidases or deubiquitinating enzymes (DUBs). This group of enzymes is collectively responsible for maintaining adequate pools of free ubiquitin and regulating the ubiquitination status of cellular proteins. The class of DUBs referred to as the ubiquitin-specific proteases (USP) family functions endoproteolytically to cleave Ub chains from a wide range of protein substrates. USP2a deubiquitinates fatty acid synthase (FASN) which has recently been identified as an emerging oncology target. To identify inhibitors of USP2a a cell-free assay was employed. […] The reporter enzyme chosen is an […] called CHOP2, which is activated when the Ub is cleaved by USP2. The free and now activated reporter can subsequently act on its reporter substrate. Thus, this coupled assay gives a fluorescent read-out at excitation/emission wavelengths of 485/531. The assay was developed by Progenra, Inc. and has been licensed for sale by LifeSensors, Inc. as Ub-CHOP2-Reporter-Kit (#PR1101).
NCGC Assay Protocol Summary: The assay buffer, prepared fresh at the day of the assay, contains 20mM Tris-HCl pH 8.0, 2mM CaCl2, 2mM beta-Mercaptoethanol, 0.05% CHAPS. 3ul of 20nM (10nM final) USP2 core, which is stored on ice, is dispensed into a medium-binding black solid Kalypsys 1,536 well plate using the Kalypsys dispenser. The assay plate is then pinned with 23nL compound with the Kalypsys pintool in columns 5-48. The controls are pinned as follows: column 1 two-fold dilutions of 2M NEM in duplicate; column 2 2M NEM (final concentration 38.2mM); column 3&4 DMSO. The assay plate is incubated at RT for 30min. Subsequently, 1.5uL of 100nM (25nM final) Ub-CHOP2 and 1.5uL of 100nM (25nM final) Reporter Substrate (both stored on ice and protected from light) were dispensed into the plate using the Kalypsys dispenser. Plates were read after 60min RT incubation on a ViewLux (Perkin Elmer) plate reader using the following wavelengths Ex 485nm /Em 531nm. Data were normalized to the to AC100 inhibition (NEM). Concentration-response curves were fitted to the normalized data and the concentration-response curves were then classified based on curve quality (r2), response magnitude and degree of measured activity. The time zero reading was used to flag fluorescence artifacts. Keywords: ubiquitination, deubiquitination, proteases, profluorescent, MLSMR, MLPCN, NIH Roadmap, qHTS, NCGC
Note: nearly all actives have a fitted effect of over 55% in size.
Potency is the fitted concentration of half-maximal effect.

Sequence of Ubiquitin carboxyl-terminal hydrolase 2 (Homo sapiens) (O75604 whole entry, looked up): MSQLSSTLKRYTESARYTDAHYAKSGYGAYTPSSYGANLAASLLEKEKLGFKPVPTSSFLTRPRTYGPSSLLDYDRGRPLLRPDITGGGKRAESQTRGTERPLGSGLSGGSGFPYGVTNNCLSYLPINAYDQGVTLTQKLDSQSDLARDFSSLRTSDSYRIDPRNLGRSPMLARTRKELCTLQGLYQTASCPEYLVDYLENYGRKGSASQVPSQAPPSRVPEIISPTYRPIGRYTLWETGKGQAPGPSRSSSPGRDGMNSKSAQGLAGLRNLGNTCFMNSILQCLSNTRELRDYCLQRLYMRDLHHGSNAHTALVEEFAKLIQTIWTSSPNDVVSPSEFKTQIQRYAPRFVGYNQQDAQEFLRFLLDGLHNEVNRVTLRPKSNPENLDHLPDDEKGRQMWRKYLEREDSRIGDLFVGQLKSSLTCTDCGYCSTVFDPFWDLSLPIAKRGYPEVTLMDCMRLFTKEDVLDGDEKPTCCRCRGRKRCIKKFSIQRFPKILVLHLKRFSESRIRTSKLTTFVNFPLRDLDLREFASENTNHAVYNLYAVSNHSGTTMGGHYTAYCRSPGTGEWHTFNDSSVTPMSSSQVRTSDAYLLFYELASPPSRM

Potency, inactive:
CCOC(=O)C1CCCN(CC(=O)Nc2c(C(=O)OC)[nH]c3ccc(C)cc23)C1 (stereo not given)
COc1cc(/C=C/[N+](=O)[O-])ccc1OCc1cccc(C(=O)O)c1
O=C(COc1ccccc1)N1CCN(C(=O)Cc2ccccc2)CC1
CCOc1ccc(Cn2c(=O)sc3ccccc32)cc1OC
COc1ccccc1-c1nnc(SCC(=O)Nc2nc(-c3ccccc3)cs2)n1C
CCC(C)NC(=O)C1CN(S(=O)(=O)c2ccccc2)CCN1S(=O)(=O)c1ccccc1 (stereo not given)
CCOC(=O)N1CCN(CC(=O)n2c(C)c(C)c3ccccc32)CC1
CS(=O)(=O)c1nc(-c2ccc(Br)cc2)cc(-c2ccccc2)c1C#N
CCN(CC(=O)Nc1ccc(NC(C)=O)cc1)C(=O)c1ccc(N2CCC(C)CC2)c([N+](=O)[O-])c1
CCNC(=S)N/N=C/c1cn(Cc2ccc(F)cc2)c2ccccc12
O=C(OCc1ccccc1)C1CCCN1C(=O)c1cccs1 (stereo not given)
CNc1cccccc1=S
Cc1c(C(=O)NCc2c(F)cc(F)cc2F)oc2ccc(S(=O)(=O)N3CCOCC3)cc12
CCN(Cc1ccncc1)C(=O)c1cccs1
O=C1c2ccccc2C(=O)N1CCC1=CCCCC1
C=CCSC1=N/C(=C\C=C\c2ccco2)C(=O)S1
O=[N+]([O-])c1cc(-c2nnc(Nc3ccccc3)c3ccccc23)ccc1N1CCOCC1
Cc1ccc(-c2nc(N/N=C/c3ccncc3)c3ccccc3n2)cc1
Cc1ccc(SCC(=O)NCC(C)C)cc1
CCNC1=C(Cl)C(=O)c2ccccc2C1=O
Cc1ccc(N(CC(=O)N/N=C/c2ccco2)S(=O)(=O)c2ccccc2)cc1
CCOc1cc(/C=C/c2nc3cc(C)c(C)cc3s2)ccc1OCC(=O)N1CCOCC1
Cc1cc(C(=O)OCC(=O)c2cccc([N+](=O)[O-])c2)c2cccc(C)c2n1
Cc1ccc(C(=O)C(=S)N2CCOCC2)cc1
CCC(C)NC(=O)CSC1=Nc2ccccc2C2=NC(c3ccccc3)C(=O)N12 (stereo not given)
Cc1cccc(N2CCN(C(=O)CCc3nc4ccccc4[nH]3)CC2C)c1 (stereo not given)
COC(=O)c1ccc(NC(=O)CSC2=Nc3ccccc3C3CC=NN23)cc1 (stereo not given)
O=C(Nc1cnn(Cc2ccccc2)c1)c1nc2ncccn2n1
Cc1cc(C)n2nc(S(=O)(=O)NCCc3ccccc3)nc2n1
CC(C)(C)NC(=O)C(c1ccco1)N(C(=O)c1ccc(CN2CCOCC2)o1)c1ccccc1 (stereo not given)
O=C1CCCc2nc(N3CCN(c4ccccc4)CC3)ncc21
Cc1ccc(C(C(=O)NC2CCCC2)N2CCc3ccccc32)cc1 (stereo not given)
CSC1=NCCN1C(=O)Cc1ccc(F)cc1
COc1ccc(S(=O)(=O)N2CCCCC2)cc1NC(=O)Cc1c[nH]c2ccccc12
CCOC(=O)CCCNC(=O)COC(=O)c1cccc(C)c1O

Potency, active:
O=c1[nH]c(=S)[nH]c2c1C(c1ccc(Br)cc1)c1c([nH]c(=S)[nH]c1=O)O2 9.27 µM
O=C(N/N=C/c1ccc(-c2ccc(S(=O)(=O)Nc3ncccn3)cc2)o1)c1cc2ccccc2cc1O 9.27 µM
O=C(O[C@@H]1OC2COC(=O)c3cc(O)c(O)c(O)c3-c3c(cc(O)c(O)c3O)C(=O)O[C@@H]([C@H]1O)[C@@H]2O)c1cc(O)c(O)c(O)c1 16.5 µM
NS(=O)(=O)c1ccc(N=Nc2c(O)c(C(=O)O)cc3ccccc23)cc1 13.1 µM
CC(C)C(C(=O)O)N1C(=O)/C(=C/C=C/c2ccco2)SC1=S (stereo not given) 6.56 µM
